CHO-K1 Ca PAM: counter-screen for M1 PAMs: effect in parental CHO-K1 cells | 360,000 tested, 0.02% active | ATP EC20, Fluo-8 calcium fluorescence; 0% at ATP EC20, 100% at ATP max | activation, % at 3 µM;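 active = activation above the run cutoff, the mean activation of all test compounds plus 3 SD, cut at about 40% in these data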;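 note: peak over basal fluorescence ratio in a 140 s read after ATP addition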
M1 PAM: potentiates human M1 receptor response to acetylcholine; P11229; CHO-K1 hM1, Fluo-8 calcium fluorescence, ACh EC20; 0% = ACh EC20, 100% = maximal ACh; activation, % at 3 µM; 360,000 tested, 0.088% active; AID 588819; in the data active = activation above about 19%, passing the limit was not always enough
Target sequence (P11229 whole entry, looked up): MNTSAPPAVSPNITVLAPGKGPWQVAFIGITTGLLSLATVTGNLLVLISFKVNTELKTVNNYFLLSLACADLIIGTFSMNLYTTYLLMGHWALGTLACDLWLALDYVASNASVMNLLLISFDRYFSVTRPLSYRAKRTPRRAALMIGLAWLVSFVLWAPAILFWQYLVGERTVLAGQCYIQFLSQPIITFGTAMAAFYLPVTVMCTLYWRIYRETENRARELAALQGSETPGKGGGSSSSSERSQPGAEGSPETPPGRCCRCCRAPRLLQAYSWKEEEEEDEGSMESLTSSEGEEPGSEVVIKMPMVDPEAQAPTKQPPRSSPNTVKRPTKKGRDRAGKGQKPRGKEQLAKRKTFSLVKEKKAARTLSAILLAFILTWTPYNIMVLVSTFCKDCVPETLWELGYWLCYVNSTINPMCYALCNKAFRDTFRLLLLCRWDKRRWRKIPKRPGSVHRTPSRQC
CHRM1 agonist: human M1 muscarinic receptor agonism; CHO-K1 hM1, Fluo-8 calcium fluorescence, agonist mode; 0% DMSO, 100% acetylcholine EC100; activation, % at 3 µM; P11229; 360,000 tested, 0.33% active;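 active = activation above the run's mean compound activation plus 3 SD, cut at about 16% in these data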;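 note: peak over basal fluorescence ratio within a 140 s kinetic read after compound addition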
M1 ag parental: nonselective activator or artifact in parental CHO-K1 cells; 360,000 tested, 0.48% active; activation, % at 3 µM; Fluo-8 calcium fluorescence; scaled to maximal ATP response, vehicle zero; AID 602248; in the data active = activation above about 15%;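 note: untransfected CHO-K1 host cells lacking M1 receptor as counterscreen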
M1 antag: antagonists of human M1 muscarinic receptor; inhibition, % at 3 µM; CHO-K1 hM1, Fluo-8 calcium fluorescence, ACh EC80 antagonist; 360,000 tested, 1.3% active; AID 588852; P11229;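 active = percent inhibition above its own plate's cutoff, namely the mean of that plate's compound wells plus 3 SD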;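 note: peak over basal fluorescence ratio during 140 s after agonist addition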
CHO-K1 Ca antag: counter-screen for M1 antagonists: effect in parental CHO-K1 cells | AID 602250 | 360,000 tested, 0.6% active | ATP-induced calcium, Fluo-8 fluorescence | inhibition, % at 3 µM;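 active = inhibition above a per-plate cutoff, the plate's mean sample inhibition plus 3 SD, cut at about 24% in these data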
Numbers stand for hits; 0 = inactive; - = no result shown; ! = a repeat was not active. Most compounds without a hit are left out; they make up all but 2.3% or so of the library.

SMILES	CHO-K1 Ca PAM	M1 PAM	CHRM1 agonist	M1 ag parental	M1 antag	CHO-K1 Ca antag
CCN(CC)CCNC(=O)c1ccc(NC(=O)c2cccc(S(=O)(=O)N3c4ccccc4CC3C)c2)cc1 (stereo not given)	0	0	0	0	100	0
COc1ccc(CCNC(=O)CCC(=O)c2cccs2)cc1OC	0	0	0	0	0	27.5
CCc1nc(SCC(=O)Nc2nnc(CC)s2)c2c(C)c(C)sc2n1	0	0	0	0	0	0
O=C(Nc1nnc(C(F)(F)F)s1)c1ccc(Br)s1	0	0	0	0	28	0
O=C1N(c2ccccc2)C[C@@H]2C[C@@H](c3cccs3)N3CCC[C@@]123	0	0	0	0	90.0	0
COc1ccc(C)cc1N1CC(C(=O)Nc2ccccc2C(=O)NC2CC2)CC1=O (stereo not given)	0	0	0	0	0	0
O=c1oc2ccc3ccccc3c2cc1-c1nnc(-c2ccccc2)o1	0	0	0	0	0	0
Cc1ccc(N(C)C(=O)CCNC(=O)Cn2cnc3ccccc3c2=O)cc1C	0	0	0	0	0	35
Nc1ccc2c(c1)C(O)c1cccc(C(=O)O)c1-2 (stereo not given)	0	0	0	0	0	0
CSc1nc2nc(C)c(CCC(=O)OCC(=O)Nc3ccc(F)cc3)c(C)n2n1	0	0	0	0	0	0
CCCCCC(=O)N1C[C@H](n2cc(-c3ccc(F)cc3)nn2)[C@@H](O)C[C@@H]1c1ccc(C)cc1	0	0	0	0	0	0
COc1ccc(C(CNC(=O)c2cccc(S(=O)(=O)Nc3ccc(F)cc3)c2)N2CCCCC2)cc1 (stereo not given)	0	0	0	0	0	0
CC(=O)c1c(C)[nH]c(C(=O)CN(C)CC(=O)Nc2ccccc2Cl)c1C	0	0	0	0	0	0
CCCCOc1ccc(C(=O)N2CCCC2)cc1	0	0	0	0	0	0
NNC(=O)c1ccc(CSc2cccc3cccnc23)cc1	0	0	29.4	0	0	0
CC(c1ccccc1)C1OCC(C[N+]2(C)CCCCC2)O1 (stereo not given)	0	0	0	0	98.6	0
CCOC(=O)C1CCN(C2=C(NS(=O)(=O)c3ccc(Cl)cc3)C(=O)c3ccccc3C2=O)CC1	0	0	30.5	0	0	0
Cn1ccc2c(-c3ccc(F)cc3)cc3c(c21)C1CCC3C1 (stereo not given)	0	0	0	0	0	0
O=c1[nH]c(=S)[nH]c2c1[C@H](CCc1cccc(Cl)c1)O[C@H](C1CC1)C2	0	-	-	0	-	0
CC1CCCN(CCCNC(=O)c2ccc3c(c2)N(Cc2cccc(Cl)c2)C(=O)c2ccccc2S3=O)C1 (stereo not given)	0	0	0	0	40.2	0
O=C(Nc1ccc(N2CCOCC2)cc1)c1cccc(S(=O)(=O)N2CCCCCC2)c1	0	0	0	0	0	0
CC(C)(C)c1ccc(NC(=O)Nc2ccc(F)cc2)cc1	0	0	0	16.4	48.6	35.6
OCCN1CCN(c2nc(-c3ccccc3O)nc3ccccc23)CC1	0	0	0	0	0	0
COc1ccc(C(CCNCc2ccc(N(C)C)cc2)c2ccccc2)cc1 (stereo not given)	0	0	0	22.5	0	0
CCOC(=O)[C@H](C)N1[C@H](C)[C@H](c2ccccc2)Oc2ccc(Cl)cc2S1(=O)=O	0	0	0	0	0	0
SMILES	CHO-K1 Ca PAM	M1 PAM	CHRM1 agonist	M1 ag parental	M1 antag	CHO-K1 Ca antag
CCOC(=O)C1CCCN(c2cc(C)nc3cc(-c4ccc(F)cc4)nn23)C1 (stereo not given)	0	0	46	0	0	0
Cc1cc(/C=N/n2cnnc2)c(C)n1-c1ccc(OCc2ccc(F)cc2)cc1	0	0	0	0	46	0
Cc1ccc(S(=O)(=O)NN=C2CCc3ccccc32)cc1	0	0	0	0	0	0
Cc1cccnc1NC(=O)CCNC(=O)c1ccccc1Cl	0	0	0	0	0	0
CC1Cc2ccccc2N1S(=O)(=O)c1cccc(C(=O)NNC(=O)c2ccccc2F)c1 (stereo not given)	0	0	0	0	0	0
Fc1cccc(CNc2ncnc3cc(Cl)ccc23)c1F	0	0	0	15.2	0	0
OC(CN1CCOCC1)Cn1c(-c2cccc(Cl)c2)nc2ccccc21 (stereo not given)	0	0	0	0	0	27.8
CN1C(=O)/C(=C\c2ccc(N(C)C)cc2)OC1=S	0	0	53.3	29.9	38.8	26.7
CCOc1cc(N2CCOCC2)c(OCC)cc1NS(=O)(=O)c1cc(NC(C)=O)ccc1OC	0	0	0	0	0	0
COc1cccc(-c2c(C(=O)N/N=C(\C)c3ccco3)nnn2-c2nonc2N)c1	0	0	0	0	0	0
Cc1cccc(Nc2cc(C)c3c(O)cccc3n2)c1C	0	0	0	0	0	0
O=c1[nH]c(Cc2cccs2)nc2scc(-c3ccc(Cl)cc3)c12	0	0	0	0	0	0
COc1ccccc1NC(=O)c1cc(OC)c(OC)cc1[N+](=O)[O-]	0	0	0	16.2	0	0
Cc1nc2ccc(NC(=O)[C@H](C)N3C(=O)C4CC=CCC4C3=O)cc2s1 (stereo not given in full)	0	0	0	0	0	0
Cc1nn(C)cc1S(=O)(=O)N1CCN(Cc2cccc(Cl)c2)CC1	0	0	0	0	0	0
CCOC(=O)c1[nH]c(C)c(C(=O)C(C)C)c1C	0	0	0	0	0	0
CCOc1ccc(-c2cc(C(=O)N3CCN(c4ccccn4)CC3)c3ccccc3n2)cc1	0	0	0	0	0	0
Cc1cc(C)c(C#N)c(OCC2CCCO2)n1 (stereo not given)	0	0	0	0	0	0
COC(=O)C(CCSC)NC(=O)c1cc2c(n(-c3ccccc3)c1=O)CC(C)(C)CC2=O (stereo not given)	0	0	0	0	0	27
CCCCCCCCCCCCCCCC[n+]1cccc2ccccc21	0	0	0	0	47	0
CCN(CC)S(=O)(=O)c1ccc(C(=O)Nc2ccc(Cc3ccncc3)cc2)cc1	0	0	0	15	0	0
Cn1c(-c2ccc3c(c2)OCO3)cnc1NCc1ccccc1	0	0	0	0	0	0
CC(C)Cc1ccccc1S(N)(=O)=O	0	0	0	0	0	0
COc1ccc(NS(=O)(=O)c2ccc(N3CCCCC3)c(N)c2)cc1	0	0	0	0	36	0
O=C(NCc1ccccc1Cl)c1ccc(S(=O)(=O)NCc2ccco2)cc1	0	0	0	0	0	0
COc1ccc(-c2cn(-c3ccc(Br)cc3)c3[n+]2CCS3)cc1	0	0	0	0	44	0
Cc1cc2ccccc2cc1C(=O)c1ccccc1	0	28	0	0	0	0
O=C(c1ccc(-c2nc3ccccc3s2)o1)N1CCN(c2ccccc2O)CC1	0	0	0	0	0	30

Source: PubChem BioAssay
